Source: PubChem BioAssay (NMMLSC)
MEKK2wt PB1 HTS – raises or lowers MEK5 binding to wildtype human MEKK2 PB1 domain | Q9Y2U5 | bead flow cytometry, Alexa488-MEK5 binding to MEKK2 WT; actives lie on both sides | binding response (% of control), % at 10 µM | 290,000 tested, 1.1% active | AID 1531; in the data active = binding response below about 67% or above about 130%
MEKK3 PB1 HTS – modulators (inhibitors or enhancers) of MEK5 binding to human MEKK3 PB1 domain | bead-based flow cytometry, Alexa488-MEK5 binding to MEKK3; actives lie on both sides; 0 = blocked by unlabeled MEK5, 100 = vehicle | binding response (% of control), % at 10 µM | 290,000 tested, 1.4% active | AID 1529;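 active = binding response more than 3 SD above or below the average of its plate-row segment, actives on both sides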;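 also: Alexa488 bead fluorescence after subtracting the streptavidin-only scavenger bead signal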
VLA-4 inh – inhibition in a human VLA-4 binding assay. P13612. VLA-4 expressing cells, ligand binding flow cytometry. inhibition, % (about 7 µM as worked out from the volumes in the protocol). 330,000 tested, 0.2% active; in the data active = inhibition above about 50%
Target sequence (P13612 whole entry, looked up): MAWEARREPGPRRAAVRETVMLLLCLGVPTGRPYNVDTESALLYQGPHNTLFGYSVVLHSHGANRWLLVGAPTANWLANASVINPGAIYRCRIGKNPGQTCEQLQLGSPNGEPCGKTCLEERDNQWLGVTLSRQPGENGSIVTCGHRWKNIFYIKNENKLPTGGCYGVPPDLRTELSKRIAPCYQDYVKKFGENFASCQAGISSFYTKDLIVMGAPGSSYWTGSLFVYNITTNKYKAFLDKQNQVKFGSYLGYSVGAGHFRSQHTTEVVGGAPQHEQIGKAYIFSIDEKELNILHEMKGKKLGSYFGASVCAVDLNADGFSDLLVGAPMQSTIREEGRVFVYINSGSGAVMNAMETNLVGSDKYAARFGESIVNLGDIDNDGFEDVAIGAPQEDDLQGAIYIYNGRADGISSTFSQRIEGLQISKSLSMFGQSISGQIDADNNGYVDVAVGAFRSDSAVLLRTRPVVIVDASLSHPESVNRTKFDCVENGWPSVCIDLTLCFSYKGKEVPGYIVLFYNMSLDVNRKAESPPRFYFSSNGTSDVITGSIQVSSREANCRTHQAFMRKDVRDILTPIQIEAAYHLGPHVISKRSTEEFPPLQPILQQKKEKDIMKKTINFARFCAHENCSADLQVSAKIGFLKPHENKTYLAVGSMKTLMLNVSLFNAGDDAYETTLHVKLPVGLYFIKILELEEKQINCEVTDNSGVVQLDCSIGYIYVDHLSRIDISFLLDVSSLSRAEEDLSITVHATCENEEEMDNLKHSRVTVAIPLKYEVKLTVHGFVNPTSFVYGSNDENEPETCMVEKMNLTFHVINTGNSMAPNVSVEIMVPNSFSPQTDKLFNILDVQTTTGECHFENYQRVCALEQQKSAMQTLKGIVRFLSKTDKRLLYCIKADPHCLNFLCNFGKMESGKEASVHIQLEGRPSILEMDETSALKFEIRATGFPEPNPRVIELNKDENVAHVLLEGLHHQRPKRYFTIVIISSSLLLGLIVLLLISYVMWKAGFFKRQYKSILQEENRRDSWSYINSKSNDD
MEKK2 mut-MEK5 – signal of MEK5 binding to mutant human MEKK2 PB1 domain. bead flow cytometry, Alexa488-MEK5 binding to MEKK2 mutant. percent response, % at 10 µM. 290,000 tested, 0.35% active; in the data active = percent response above about 24%, passing the limit was not always enough
MEKK2wt confirm – raises or lowers MEK5 binding to wildtype human MEKK2, retest | bead flow cytometry, Alexa488-MEK5 binding to MEKK2 WT; actives lie on both sides | 5,900 tested, 2.4% active | AID 1892 | shares compounds with MEKK3 PB1 HTS | binding response (% of control), % at 10 µM; in the data active = binding response below about 16% or above about 210%; inactive = in between
MEKK2mut-MEK5 – signal of MEK5 binding to mutant human MEKK2, retest; AID 1893; shares compounds with MEKK3 PB1 HTS; 5,900 tested, 2% active; bead flow cytometry, Alexa488-MEK5 binding to MEKK2 mutant; percent response, % at 10 µM; in the data active = percent response mostly above about 71%, no sharp cut-off; inactive = mostly below about 38%;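 also: higher means compound restores mutant binding toward wildtype level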
MEKK3 confirm – confirmation of inhibitors of MEK5 binding to human MEKK3. shares compounds with MEKK3 PB1 HTS. bead flow cytometry, Alexa488-MEK5 binding to MEKK3; stronger effect = lower value. binding response (% of control), % at 10 µM. 5,900 tested, 1.8% active. AID 1894;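 active = binding response below 72% of control, or above a set upper limit, though filed actives all read lower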;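 also: 100% = DMSO only wells and 0% = binding blocked by excess unlabeled MEK5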
Active calls of the source: *; [ ] = remark or other dose. This is a sample that favours compounds with a hit; in the whole collection about 2.2% have one here.

For Cc1ccc(CNC(=O)CN(C(=O)N2CCN(C)CC2)S(=O)(=O)c2ccc(C)cc2)cc1 the results were VLA-4 inh 16.
For COC(=O)N1N=C(c2ccccc2)CC1(O)C(F)(F)F (configuration not stated) the results were MEKK2wt PB1 HTS -5.0*[inhibitor], MEKK3 PB1 HTS 0.0*[inhibitor], VLA-4 inh 14, MEKK2 mut-MEK5 -39, MEKK2wt confirm 97, MEKK2mut-MEK5 -4 and MEKK3 confirm 102.
`Cc1ccccc1C(=O)OC(C)CN1CCN(C)CC1` (configuration not stated) gave MEKK2wt PB1 HTS 102, MEKK3 PB1 HTS 97, VLA-4 inh 20 and MEKK2 mut-MEK5 -4.
Screening NC(=O)Cn1c(-c2nonc2N)nc2ccccc21 returned MEKK2wt PB1 HTS 101, MEKK3 PB1 HTS 99, VLA-4 inh 7 and MEKK2 mut-MEK5 -1.
For Nc1nonc1C(=O)NCCNCc1ccccc1OCc1ccc(F)cc1 the results were MEKK2wt PB1 HTS 153*, MEKK3 PB1 HTS 107, VLA-4 inh 11, MEKK2 mut-MEK5 17, MEKK2wt confirm 118, MEKK2mut-MEK5 5 and MEKK3 confirm 102.
`COc1ccc(OC2OC3COC(C)(C)OC3C(O)C2NC(C)=O)cc1` (configuration not stated) gave MEKK2wt PB1 HTS 101, MEKK3 PB1 HTS 115, VLA-4 inh 4, MEKK2 mut-MEK5 24*, MEKK2wt confirm 101, MEKK2mut-MEK5 -1 and MEKK3 confirm 100.
COc1cc(OC)cc(C(=O)NCC2CCCN(C(=O)c3oc(C)cc3C)C2)c1 (configuration not stated) was read as MEKK2wt PB1 HTS 111, MEKK3 PB1 HTS 104, VLA-4 inh 14 and MEKK2 mut-MEK5 10.
COc1cc(C(=O)OCC(=O)Nc2cccc(S(=O)(=O)N3CCCC3)c2)ccc1OCC(C)C was read as VLA-4 inh 12.
For CC(=O)c1ccc(NC(=O)CSc2ccc(-c3ccc4c(c3)OCO4)nn2)cc1 the results were MEKK2wt PB1 HTS 103, MEKK3 PB1 HTS 130*, VLA-4 inh 6, MEKK2 mut-MEK5 0, MEKK2wt confirm 106, MEKK2mut-MEK5 7 and MEKK3 confirm 107.
Screening O=C(Nc1ccccc1)/C(=C\c1ccncc1)NC(=O)c1ccccc1 returned MEKK2wt PB1 HTS 120, MEKK3 PB1 HTS 131*, VLA-4 inh -3, MEKK2 mut-MEK5 6, MEKK2wt confirm 96, MEKK2mut-MEK5 -2 and MEKK3 confirm 94.
Cc1ccc(C(=O)NC(=S)Nc2nc(-c3cccc([N+](=O)[O-])c3)cs2)c(Cl)c1 was read as MEKK2wt PB1 HTS 51, MEKK3 PB1 HTS 45*[inhibitor], VLA-4 inh 2, MEKK2 mut-MEK5 -16, MEKK2wt confirm 103, MEKK2mut-MEK5 -2 and MEKK3 confirm 103.
`C=CC[C@H]1CC(Cc2ccccc2)=C[C@H](CC=C)N1` gave MEKK2wt PB1 HTS 99, MEKK3 PB1 HTS 98, VLA-4 inh 0 and MEKK2 mut-MEK5 -1.
For CCOC(=O)C1(CC2CCCCO2)CCN(S(=O)(=O)c2cc(C)cs2)CC1 (configuration not stated) the results were MEKK2wt PB1 HTS 100, MEKK3 PB1 HTS 96, VLA-4 inh 16 and MEKK2 mut-MEK5 -3.
`Nc1c(C(=O)NCc2ccccc2)c2nc3ccccc3nc2n1CCCN1CCOCC1` gave MEKK2wt PB1 HTS 106, MEKK3 PB1 HTS 106, VLA-4 inh 10 and MEKK2 mut-MEK5 2.
Screening CC(=O)CSc1cc(C)nc2c(-c3ccccc3)c(C)nn12 returned MEKK2wt PB1 HTS 122, MEKK3 PB1 HTS 129*, VLA-4 inh -5, MEKK2 mut-MEK5 22, MEKK2wt confirm 97, MEKK2mut-MEK5 2 and MEKK3 confirm 104.
Screening CC(C)(C)CC(=O)Nc1ccc(-c2nnc3n2CCCCC3)cc1 returned MEKK2wt PB1 HTS 100, MEKK3 PB1 HTS 99, VLA-4 inh 8 and MEKK2 mut-MEK5 -1.
For CC(c1ccccc1)N1C(=O)NC(NC(=O)c2cccnc2)(C(F)(F)F)C1=O (configuration not stated) the results were MEKK2wt PB1 HTS 0.0*[inhibitor], MEKK3 PB1 HTS 0.0*[inhibitor], VLA-4 inh 2, MEKK2 mut-MEK5 -3, MEKK2wt confirm 97, MEKK2mut-MEK5 -8 and MEKK3 confirm 96.
`O=C(COC(=O)c1cccc(OC(F)F)c1)NCC1CCCO1` (configuration not stated) gave VLA-4 inh -8.
Screening COc1cc(NC(=O)c2ccccc2Cl)c2ncccc2c1 returned MEKK2wt PB1 HTS 104, MEKK3 PB1 HTS 105, VLA-4 inh 0, MEKK2 mut-MEK5 26*, MEKK2wt confirm 107, MEKK2mut-MEK5 3 and MEKK3 confirm 106.
`O=C(O)c1ccc(/C=N/NC(=O)C2CC2(c2ccccc2)c2ccccc2)cc1` (configuration not stated) gave MEKK2wt PB1 HTS 117, MEKK3 PB1 HTS 153*, VLA-4 inh 10, MEKK2 mut-MEK5 5, MEKK2wt confirm 95, MEKK2mut-MEK5 -7 and MEKK3 confirm 98.
